Hits are enriched below; roughly 2.3% of the tested compounds scored in any of these assays.
IkB sig inh = IkB pathway inhibition in ABC-DLBCL cells; Potency, µM (doses to about 57.1 µM), for the others: at the highest dose IkBa stabilization activation; ABC-DLBCL IkBa-CBG/CBR dual luciferase ratio, 4 h; response scale: scaled: untreated 0%, proteasome inhibitor 100%; 110,000 tested, 0.04% active; AID 445; active = well fitted curve in the direction sought with a large enough effect in the signal ratio, not every such curve was filed as active; inconclusive = small, poorly fitted or top-dose-only effect, or a change in a side signal; the % refers to the signal ratio;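 also: the direction sought is a rising ratio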
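Luminescence ratio of IκBα-fused green versus native red beetle luciferase in OCI-Ly3 cells, 4 h post-doxycycline with compound; red signal alone, scaled from basal (0%) to zero light (-100%), flagged nonspecific or cytotoxic effects.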
ERK AVP block = inhibitors of vasopressin-stimulated ERK signaling pathway; HEK293-V1b, vasopressin-stimulated pERK AlphaScreen; Potency, µM (doses to about 57.5 µM), without a hit: at the top dose activity, negative = inhibition, actives largely listed as inhibitors; 72,000 tested, 0.99% active; AID 995; also: % is scaled to controls: 0 for no effect and ±100 for the full control effect; nearly all actives have a fitted effect of over 55% in size
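HEK293 cells stably expressing V1b receptor, seeded overnight in 1% FBS, were treated with compounds for 30 min at 37C, then stimulated 5 min with 25 nM vasopressin; phospho-ERK read by AlphaScreen SureFire after lysis.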
p53ts 32C kill = cytotoxicity in p53ts cells at permissive temperature; H1299-p53A138V at 32C, ATP luminescence viability, 24 h; Potency, µM (highest dose often 46.1 µM), for the others: at the top dose activity change, negative = cytotoxicity, most hits filed as cytotoxic; 130,000 tested, 0.93% active;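 also: 0% = DMSO and -100% = full killing by reference compound; nearly all actives have a fitted effect of over 55% in size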
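Cells: H1299 p53ts (A138V), 600/well, pre-incubated 16–30 h at 37C. Cpd up to 46 uM, 24 h, 32C. Readout: ATPlite luminescence, 20 min RT. Normalization: DMSO vs tamoxifen 100 uM. AC50 by Hill equation.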
p53ts 39C tox = kills p53ts cells at the nonpermissive temperature; H1299-p53A138V viability at 39C, ATP luminescence, 24 h; Potency, µM (top dose mostly 46.1 µM), for the others: at the top dose activity change, negative = cell killing, most hits filed as cytotoxic; 130,000 tested, 1.5% active; AID 902; also: % is scaled to controls: 0 for no effect and ±100 for the full control effect; nearly all actives have a fitted effect of over 55% in size
Peg3 imprint = inducers of genomic imprint erasure in mouse ES cells; mouse ES Peg3-LacZ reporter, beta-gal luminescence, 40 h; Potency, µM (top dose mostly 60.7 µM), for inactives: top-dose activity change, positive = activation, hits mostly activators; 110,000 tested, 0.02% active; AID 1948
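Readout: BetaGlo luminescence (5 min, room temp) for LacZ from the normally silent maternal Peg3 allele in female Peg3LacZ-Neo ES cells. Cells 300/well, 40 h, 37C, 5% CO2. Data normalized per plate to negative controls.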
* marks the source's active call; other numbers are inactive results; ? = inconclusive; · = no result shown; [ ] = another dose, or the depositor's remark. Unless noted, calls follow the shape of the dose curve; as a rule, active = well fitted curve in the direction sought with a large enough effect; inconclusive = small, poorly fitted or top-dose-only effect, or another doubt; inactive = no such curve, though single readings can be large; an effect the other way counts as inactive or inconclusive. Potency is read from the fitted curve at half-maximal effect.

SMILES	IkB sig inh	ERK AVP block	p53ts 32C kill	p53ts 39C tox	Peg3 imprint
[N-]=[N+]=Nc1nc2c(N)ncnc2n1C1OC(CO)C(O)C1O (stereo not drawn)	·	-11.9%	2µM*	2.51µM*	-7.3%
OC[C@@H]1NC[C@@H](O)[C@H]1O	-6.1%	23.0%	-4.7%	11.2%	·
CC[C@H](C)[C@@H]1O[C@]2(CC[C@@H]1C)C[C@H]1C[C@H](CC=C(C)[C@@H](O[C@@H]3C[C@H](OC)[C@H](O[C@@H]4C[C@H](OC)[C@H](O)[C@H](C)O4)[C@H](C)O3)[C@@H](C)C=CC=C3CO[C@@H]4[C@@H](O)C(C)=C[C@@H](C(=O)O1)[C@]34O)O2	1.5%[25.6 µM]	-8.7%[25.7 µM]	?	12.6µM*	-23.9%[16.8 µM]
Cc1cc(C)nc(Nc2ccc(N3CCCC3)cc2)n1	0.7%	?	-21.4%	-23.4%	-30.9%
COc1ccc(N2CCn3c2nc2c3c(=O)n(CCc3ccccc3)c(=O)n2C)c(OC)c1	-0.2%	-9.2%	3.3%	2.9%	-5.2%
COc1ccc(CNC(=O)CS(=O)Cc2nc(-c3ccccc3C)oc2C)cc1 (stereo not drawn)	-0.3%	20µM*	-3.8%	4.5%	-3.6%
C#C[C@]1(O)CCC2C3CCC4=Cc5oncc5C[C@@]4(C)C3CC[C@@]21C (stereo partly drawn)	·	-16.5%	·	·	-19.9%
NCCSCCc1ccccc1	-0.8%[11.4 µM]	-14.8%[11.5 µM]	-0.9%[9.22 µM]	11.1%[9.22 µM]	-9.3%[10.9 µM]
CC(C)=CC(=O)Nc1ccc2c(c1)OCO2	0.7%	1.0%	10µM*	?	-89.4%
COc1ccc(OC)c(NC(=O)Cn2ncc3c2-c2ccccc2OC3)c1	-0.4%	·	-2.7%	15.1%	-3.3%[10.9 µM]
O=C(O)c1ccccc1NS(=O)(=O)c1ccc(F)c(Cl)c1	·	·	3.7%	11.3%	·
Cc1cccc2sc(NC(=O)CNS(=O)(=O)c3ccc(Br)s3)nc12	?	20µM*	-2.5%	-15.6%	-0.4%
FC(F)(F)c1cc(-c2ccco2)nc(NCc2ccco2)n1	26.5%	35.1%	2.6%	-7.6%	-30.9%
CCCC(=O)c1ccc(N2CCN(C(=O)c3ccccc3)CC2)c(F)c1	?	-28.6%	-6.6%	-7.4%	-13.9%
O=C(c1cc(-c2ccc(F)cc2)on1)N1CCCC1	?	17.5%	15.8µM*	10µM*	-65.3%
CCOc1ccccc1NS(=O)(=O)c1ccc2oc(=O)c3ncn(C)c3c2c1	13.5%	·	?	20µM*	3.2%[10.9 µM]
C=CCc1cccc(C2C(C)CCC3C(=O)N4C(Cc5c([nH]c6ccccc56)C4c4cc(OC)c(OC)c(OC)c4)C(=O)N32)c1 (stereo not drawn)	·	13.9%[11.5 µM]	14.5%[9.22 µM]	-3.6%[9.22 µM]	·
CCN1CCN(C(=O)NC(C(=O)NC2C(=O)N3C(C(=O)O)=C(CSc4nnnn4C)CSC23)c2ccc(O)cc2)C(=O)C1=O (stereo not drawn)	·	4.1%	6.7%	-3.0%	17.5%
O=C1NCCCC2c3c(cc(Br)c(O)c3Br)OC12N1CCOCC1 (stereo not drawn)	-0.5%	-10.2%	9.0%	9.5%	-0.9%
Cn1c(CCCOc2ccc(Cl)cc2Cl)nnc1SCC(=O)Nc1nccs1	-0.4%	31.6µM*	-1.3%	-8.2%	-6.6%
CC1CCN(C(=O)c2cc(-c3ccc(Cl)cc3)on2)CC1	?	·	8.4%	0.2%	3.9%[10.9 µM]
COc1ccc(C(=O)/C=C/c2cn(CC(O)CN3CCCCCC3)c3ccccc23)cc1OC (stereo not drawn)	?	·	-16.3%	12.6µM*	-5.0%[10.9 µM]
Cc1cc(C)cc(NC(=O)c2oc3ccc4c(c3c2C)C(=O)CC(C)(C)O4)c1	?	·	?	?	-32.1%[10.9 µM]
Cc1ccc(-n2ncc3c(NC4CCCCC4)ncnc32)cc1	?	·	?	7.94µM*	-10.3%[10.9 µM]
COCCCNC(=O)C1CCCN(c2nn3cc(-c4ccc(C)cc4)nc3s2)C1 (stereo not drawn)	·	·	-10.9%	·	·
SMILES	IkB sig inh	ERK AVP block	p53ts 32C kill	p53ts 39C tox	Peg3 imprint
Cn1cnc2c(=O)oc3ccc(S(=O)(=O)Nc4ccc(F)cc4)cc3c21	5.2%	·	-14.9%	12.6µM*	12.8%[10.9 µM]
O=C1C(C=Nc2ccccc2O)=C(O)c2ccccc21	?	?	10µM*	?	-75.3%
O=C1NCCCC2c3cc(O)c4ccccc4c3OC12N1CCCCC1 (stereo not drawn)	?	-24.5%	6.31µM*	7.94µM*	-39.2%
Oc1c(I)cc(I)c2cccnc12	·	?	?	7.94µM*	-33.8%
COc1ccc(CCNC(=O)C(C)n2nc(C)c3sc4ccccc4c3c2=O)c(OC)c1 (stereo not drawn)	?	·	?	12.6µM*	-21.4%[10.9 µM]
Cc1c(C(=O)NCC2CCCO2)oc2ccc3c(c12)C(=O)CC(C)(C)O3 (stereo not drawn)	·	·	12.6µM*	?	·
